From PubChem BioAssay (NCI)
This is part of a sample that, as a whole, favours compounds with a hit. Of some 83,000 tested, about 20% had one in any assay.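 The test compound was applied at a single concentration to cells in 96-well plates for 48 hours, and percent growth was recorded.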 A number with no mark means an inactive call. Activity calls are given as the source filed them. Rule for the calls: active = growth percent below 10; inactive = the rest.

Key:
Test in all cases: NCI-60 one-dose screen, 48 h (100 = growth as untreated, 0 = no growth, -100 = all killed)
Settings in all cases: 10 µM unless noted
HCT-15 colon = tested on: HCT-15 colon
HT29 colon = tested on: HT29 colon
SNB-75 CNS = tested on: SNB-75 CNS
SNB-19 CNS = tested on: SNB-19 CNS
U251 CNS = tested on: U251 CNS
PC-3 prostate = tested on: PC-3 prostate
SK-MEL-5 melanoma = tested on: SK-MEL-5 melanoma
UACC-62 melanoma = tested on: UACC-62 melanoma
LOX IMVI melanoma = tested on: LOX IMVI melanoma
SK-MEL-28 melanoma = tested on: SK-MEL-28 melanoma

Compound	growth (HCT-15 colon)	growth (HT29 colon)	growth (SNB-75 CNS)	growth (SNB-19 CNS)	growth (U251 CNS)	growth (PC-3 prostate)	growth (SK-MEL-5 melanoma)	growth (UACC-62 melanoma)	growth (LOX IMVI melanoma)	growth (SK-MEL-28 melanoma)
CCOC(=O)c1cc2oc(/C=C/c3cc(=O)c4cc(Cl)ccc4o3)cc2[nH]1	105%	96.6%	73%	92.1%	92.5%	85.2%	68.2%	75.8%	101%	91.4%
COc1cccc(N2CCN(CC(=O)N3CCN(c4nnc(-c5ccc(Cl)cc5)c(-c5ccc(Cl)cc5)n4)CC3)CC2)c1	49.5%	51%	76.3%	77.1%	65.7%	15.8%	48.4%	70.4%	65%	88.7%
CC1CN(CC(O)c2ccc(Br)cc2)CCO1 (stereo not given)	107%	113%	91.4%	105%	95.8%	101%	108%	108%	107%	119%
O=C1CSC(c2ccccc2O)N1c1nnc(Cn2ccnc2)o1 (stereo not given)	28.8%	86.2%	74.9%	86.3%	66.6%	64.6%	55.1%	77.4%	56%	74.8%
COc1ccc2ncccc2c1Cc1c(OC)ccc2ncccc12	57.8%	30%	44.1%	82.2%	57.4%	74.6%	60.5%	58%	68.4%	77.4%
CCCCCc1c(C)[nH]c(/C=C2\N=C(c3ccc[nH]3)C=C2Oc2ccccc2)c1C	-99.5% [100 µM] (active)	-56.9% [100 µM] (active)	-62.1% [100 µM] (active)	-95.2% [100 µM] (active)	-99.6% [100 µM] (active)	-21.6% [100 µM] (active)	-61% [100 µM] (active)	-92.3% [100 µM] (active)	-90% [100 µM] (active)	-95.1% [100 µM] (active)
Cc1n(Cc2ccc3ccccc3c2)cc[n+]1Cc1ccc2ccccc2c1	85.3%	1.25% (active)	1.07% (active)	2.02% (active)	8.17% (active)	14.1%	-92% (active)	-40.3% (active)	-75% (active)	-11.6% (active)
O=C1Nc2ccc(Cl)cc2[C@@](C#CC2CC2)(C(F)(F)F)O1	82.9%	86.6%	114%	103%	92%	92.9%	78%	70%	85.5%	109%
NS(=O)(=O)c1ccc(-n2ncc3c(N/N=C/c4ccccc4)ncnc32)cc1	108%	81%	104%	80.4%	89.7%	80.6%	86.7%	96.8%	91.7%	95.3%
O=C(Nc1nc2c(C(F)(F)F)cccc2s1)c1cc(Cl)ccc1O	12.3%	0.653% (active)	14%	10.2%	3.11% (active)	3.52% (active)	-46.7% (active)	-37.3% (active)	5.52% (active)	28.6%
OCCCc1n(Cc2ccc3ccccc3c2)c2ccccc2[n+]1Cc1ccc2ccccc2c1	86.4%	6.48% (active)	19.8%	3.3% (active)	13.6%	22.9%	-97.8% (active)	-48.2% (active)	-41.9% (active)	-28% (active)
c1ccc(CN=C(NCc2ccccc2)NCc2ccccc2)cc1	79.7%	62.6%	59.3%	68.1%	51.9%	24.9%	35%	63.8%	59.8%	98.8%
CN(C)c1ncnc2c1ncn2C1CCCCO1 (stereo not given)	100%	109%	86.4%	97.1%	108%	91.3%	107%	84.5%	101%	97.6%
